G9a inh – blocks human histone lysine methyltransferase G9a. G9a H3K9 monomethylation, AlphaScreen, 2 h. Q96KQ7. actives 8.8% (n = 350,000). Potency, µM (top dose mostly 102 µM), without a hit: top-dose activity, negative = inhibition, most hits filed as inhibitors. AID 504332; further: potency means the concentration at half of the fitted maximal effect; on the % scale 0 is the no-effect control and ±100 the full control effect; nearly all actives have a fitted effect of over 75% in size
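Methyltransferase reactions run at room temperature for 2 h (20 nM enzyme, 500 nM biotin-H3K9 peptide, 20 uM SAM) after a 15 min compound preincubation; product detected by AlphaScreen beads and anti-H3K9me1 antibody.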
PI5P4Ka inh – blocks human PI5P4K alpha kinase activity; P48426; PI5P4Kalpha enzyme, ADP-Glo luminescence, 60 min; active compounds read low; max response, %; actives 1.2% (n = 330,000); active means max response of -50% or lower; inconclusive means between -30% and -50%; inactive means -30% or higher; further: value at the top dose of about 77 µM; on the % scale 0 is the no-effect control and ±100 the full control effect
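Reactions run in 0.038 M HEPES pH 7.4, 0.28 mM EGTA, 0.1% CHAPS and 5% DMSO, with PI5P4Kalpha, substrate, compound and 5 microM ATP final, one hour at room temperature. Readout is ADP-Glo luminescence.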
PLK1 PBD inh – blocks phosphopeptide binding to human PLK1 polo-box domain. P53350. Plk1 PBD binding of FITC phosphopeptide, fluorescence polarization. Potency, µM, without a hit: max response, negative = inhibition, hits mostly inhibitors. actives 2.8% (n = 360,000). AID 720504; further: potency means the concentration at half of the fitted maximal effect; series mostly up to about 57 µM; on the % scale 0 is the no-effect control and ±100 the full control effect; nearly all actives have a fitted effect of over 65% in size
Target sequence (P53350 whole entry, looked up, the tested form may be a part): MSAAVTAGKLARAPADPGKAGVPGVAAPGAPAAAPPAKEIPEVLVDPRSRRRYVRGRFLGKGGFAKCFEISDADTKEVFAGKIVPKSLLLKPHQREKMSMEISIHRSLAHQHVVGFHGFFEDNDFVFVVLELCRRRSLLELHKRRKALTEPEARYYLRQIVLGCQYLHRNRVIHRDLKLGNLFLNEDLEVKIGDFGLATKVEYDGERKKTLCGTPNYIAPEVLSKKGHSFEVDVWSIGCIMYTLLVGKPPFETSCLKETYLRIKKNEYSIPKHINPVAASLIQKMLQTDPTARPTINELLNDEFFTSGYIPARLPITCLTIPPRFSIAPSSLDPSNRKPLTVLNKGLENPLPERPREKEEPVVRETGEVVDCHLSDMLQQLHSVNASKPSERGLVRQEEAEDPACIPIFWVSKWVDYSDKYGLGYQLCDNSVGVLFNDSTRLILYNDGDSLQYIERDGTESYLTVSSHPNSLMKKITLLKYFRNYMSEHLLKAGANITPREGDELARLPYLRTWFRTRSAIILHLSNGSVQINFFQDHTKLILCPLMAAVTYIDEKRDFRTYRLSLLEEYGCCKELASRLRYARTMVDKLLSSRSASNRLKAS
BAZ2B block – inhibitors of human BAZ2B bromodomain; AlphaScreen BAZ2B-H3K14Ac peptide displacement; Potency, µM (top dose mostly 114 µM), inactives show top-dose activity change, negative = inhibition, actives largely listed as inhibitors; actives 4.4% (n = 360,000); Q9UIF8; further: potency means the concentration at half of the fitted maximal effect; on the % scale 0 is the no-effect control and ±100 the full control effect; nearly all actives have a fitted effect of over 60% in size
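Complex of BAZ2B and biotin-H3K14Ac (50 nM apiece) forms over 30 min at RT, then faces library compounds up to 110 uM for another 30 min; AlphaScreen beads added, 20 min dark incubation, luminescence read.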
HP1b binding inh – blocks HP1-beta chromodomain binding to methylated histone tails | P83916 | AlphaScreen HP1-beta / biotin-H3K9me3 peptide binding | Potency, µM (doses to about 114 µM), for inactives: at the top dose activity change, negative = inhibition, most hits filed as inhibitors | actives 0.56% (n = 390,000) | AID 540317; further: potency means the concentration at half of the fitted maximal effect; nearly all actives have a fitted effect of over 70% in size
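Compound inhibition of the preformed complex between 50 nM HP1-beta and 50 nM biotinylated H3K9me3 peptide was read by AlphaScreen. Buffer was PBS pH 7.4 with 0.01% Tween-20. Incubations ran 30 min at room temperature, with 10 ug/mL donor/acceptor beads.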
JMJD2A Tudor inh – blocks the human JMJD2A Tudor domain | actives 4.4% (n = 390,000) | AlphaScreen JMJD2A-Tudor / H3K4me3 peptide binding | O75164 | Potency, µM (top dose mostly 114 µM), without a hit: at the top dose activity change, negative = inhibition, hits mostly inhibitors; further: potency means the concentration at half of the fitted maximal effect; on the % scale 0 is the no-effect control and ±100 the full control effect; nearly all actives have a fitted effect of over 50% in size
An asterisk follows results filed as active; u = inconclusive; x = no result given; ! = repeats disagree; [ ] = another dose, or the depositor's remark. Shown are actives, neighbours in structure and some others; about 12% of the full set was active somewhere. Unless noted, the call rests on the fitted dose curve; in most records, active means well fitted curve in the direction sought with a large enough effect; inconclusive means small, poorly fitted or top-dose-only effect, or another doubt; inactive means no such curve, though single readings can be large; an effect the other way counts as inactive or inconclusive.

SMILES	G9a inh	PI5P4Ka inh	PLK1 PBD inh	BAZ2B block	HP1b binding inh	JMJD2A Tudor inh
Oc1ccc2ccccc2c1CN1CCN(C/C=C/c2ccccc2)CC1	10µM*	5	-18%	u	10%	u
CCOC(=O)c1c2ccccc2[n+]([O-])n1[C@@H](C)C(N)=O	21%[2.33 µM]	0	u	-5%	17%	-20%
CCCCNc1ccc(S(=O)(=O)c2cccc([N+](=O)[O-])c2)cc1[N+](=O)[O-]	7.9µM*	4	4%	u	38%	-3%
COc1cccc(C2NC(=S)NC3=C2CCc2ccccc23)c1 (stereo not drawn)	7.9µM*	-10	-22%	-6%	-3%	-12%
Cc1ccc2c(=O)cc(C(=O)Nc3ccc(S(=O)(=O)N(C)Cc4ccccc4)cc3)oc2c1	4%[59 µM]	x	x	-2%	11%	-10%
COc1ccc(NC(=O)C2=CC(c3ccc4c(c3)OCO4)=NS(=O)(=O)N2C)cc1OC	-9%[59 µM]	x	x	0%	15%	-11%
COC(=O)C1=C(C)NC(=S)NC1c1ccc(-c2ccccc2C(=O)OC)o1 (stereo not drawn)	8.9µM*	-8	-24%	-39%	5%	-29%
CCC(C)(C)c1nnc(NC(=O)C2CC(=O)N(CCc3ccc(F)cc3)C2)s1 (stereo not drawn)	45µM*	-5	u	2%	-9%	-9%
O=C(COC(=O)/C=C/c1ccc(Br)o1)Nc1ccccc1F	u	x	x	56µM*	x	x
O=[N+]([O-])c1ccc(O)c2cccnc12	u	-6	-2%	u	u	-20%
CCC(CC)c1nnc(NC(=O)CS(=O)(=O)c2ccccc2)s1	10µM*	-9	9.5µM*	0%	-38%	-4%
COc1ccc(Cl)cc1NC(=O)Cn1c(=O)n2nc(-c3ccccc3)nc2c2ccccc21	-29%[59 µM]	x	x	-2%	42%	-11%
COc1ccc(C2=CC(c3cc(OC)c(OC)c(OC)c3)NC(=S)N2)cc1 (stereo not drawn)	6.3µM*	-6	12µM*	-28%	-16%	-19%[11.4 µM]
Cc1cccc(N2CCN(C(=O)c3cccc(N4CCCC4=O)c3)C(C)C2)c1 (stereo not drawn)	x	6	0%	-17%	-22%	u
COc1ccc(N2CCN(C(=O)c3cc4c(s3)CCCCC4)CC2)cc1	u	5	5%	13µM*	u	50µM*
Cc1[nH][nH]c(=O)c1C(c1ccc(-c2cccc(C(=O)O)c2)o1)c1c(C)[nH][nH]c1=O	18µM*	u	u	79µM*	u	56µM*
O=C1OCCC1Sc1nnc(-c2ccc(Cl)cc2)n1Cc1ccccc1 (stereo not drawn)	11µM*	-8	-6%	11%	52%	-2%
Cc1ccc(S(=O)(=O)c2cnc(SCC(=O)Nc3cc(C)cc(C)c3)nc2N)cc1	-5%[59 µM]	x	x	-3%	16%	-9%
COc1cc(OC)cc(C(=O)N[C@H](C(=O)Nc2ccccc2N2CCOCC2)C(C)C)c1	5%[59 µM]	0	-5%	-14%	8%	0%
Cc1cc(NC(=O)CSc2ncc(CO)n2Cc2ccc(F)cc2)no1	7%	8	-11%	-16%	32%	-16%
COc1cc2oc(=O)c(CC(=O)NCCc3ccccc3F)c(C)c2cc1OC	4%[59 µM]	x	x	-13%	2%	-19%
O=C(/C=C/c1ccc[nH]1)c1ccc(F)cc1	7%	0	-2%	-26%	8%	-23%
CCN(CC)S(=O)(=O)c1ccc(NC(=O)CN(c2ccccc2)S(=O)(=O)N(C)C)cc1	-19%[59 µM]	x	x	-2%	22%	-11%
Cc1ccc(C)c(S(=O)(=O)N2CCN(C(=O)CN3C(=O)C4CC=CCC4C3=O)CC2)c1 (stereo not drawn)	50µM*	-5	4%	4%	-2%	-4%
COc1ccc(NC(=S)NNc2ccc(C(=O)O)cc2)cc1	79µM*	-9	u	10%	u	-33%
SMILES	G9a inh	PI5P4Ka inh	PLK1 PBD inh	BAZ2B block	HP1b binding inh	JMJD2A Tudor inh
CCOc1ccc(NC(=O)c2sc3nc(N4CCOCC4)c4c(c3c2N)CCCC4)cc1	u	-8	30µM*	-17%	29%	-11%
CCn1c(=O)n(CC)c2cc(N3CCCC3)c(NC(=O)c3ccc(F)cc3)cc21	45µM*	2	-2%	u	26%	-21%
CCCCCn1nnnc1-c1nc2cc(C)c(C)cc2[nH]c1=O	x	-11	-11%	x	x	x
N#Cc1nc(Nc2cc(F)cc(F)c2)c2ncn(CCCN3CCCC3)c2n1	x	x	x	x	x	-21%
O=c1c(-c2ccc(F)cc2)nc2cnc(Nc3ccccc3)nc2n1C[C@H]1CCCO1	8%[0.501 µM]	x	x	x	x	x
COc1ccc2c(c1)c1c(c(=O)n(-c3ccccc3C)c(=O)n1CC(=O)N1CCCC1)n2C	-35%[59 µM]	x	x	-6%	35%	3%
CCN(CC)S(=O)(=O)c1ccc2c(c1)c(=O)c(C(=O)N1CCN(c3ccc(OC)cc3)CC1)cn2C	u	x	x	x	-8%	-18%
C=CCn1c(C)cc(C(=O)COc2ccc(N(C)S(=O)(=O)c3ccc(NC(C)=O)cc3)cc2)c1C	x	1	5%	x	9%	-18%
Cc1nnc(N2C(=O)C(O)=C(C(=O)c3ccco3)C2c2cccc([N+](=O)[O-])c2)s1 (stereo not drawn)	21%	0	-6%	-12%	29%	-28%
Cc1nn(C(=O)c2ccccc2)c(C)c1S(=O)(=O)N1CCCCCC1	3%[59 µM]	x	x	18%	37%[57 µM]	10%
CCN(CC)c1ccc(C2C(C(=O)OCCOC)=C(C)NC3=C2C(=O)CCC3)cc1 (stereo not drawn)	4.5µM*	x	-5%	-9%	46%	-35%
CCOc1ccc(C2=Cc3cc(OC)c(OC)cc3C(=C(Cl)Cl)O2)cc1	7.1µM*	x	x	u	x	x
COC(=O)c1cc(NS(=O)(=O)c2ccc(N3CCC(C)CC3)c([N+](=O)[O-])c2)cc(C(=O)OC)c1	u	29	-10%	u	50µM*	22µM*
CC1=C(C(=O)Nc2cccc(Cl)c2)C2(CCCCCC2)OC1=O	-2%[59 µM]	x	x	-17%	19%	-34%
O=C(CSCc1cc(=O)c2cc(F)ccc2[nH]1)Nc1ccccc1Cl	6%[59 µM]	x	x	5%	28%[57 µM]	-3%
Cc1cc(C(=O)CCC(=O)NCC(=O)Nc2c(C)cccc2C)c(C)s1	x	-28	-4%	x	37%	-22%
CCOC(=O)c1c(/N=C/c2cccc([N+](=O)[O-])c2O)sc2c1CCC2	x	-14	27µM*	u	u	u
COc1ccc(-c2nc3c(Cl)cc(C(F)(F)F)cn3c2Cc2ccsc2)cc1OC	x	-5	-1%	x	x	x
NCCCNc1ccc(Br)cn1	x	x	x	x	26%	-9%
CN1C(=S)SC(N(O)C(=O)Nc2ccccc2)C1(C)C (stereo not drawn)	-4%[12.7 µM]	-4	-24%	-4%	-10%	4%[11.4 µM]

Source: PubChem BioAssay
